From PubChem BioAssay (NCATS) come the findings set out here.

The target in assay [1] is Rap guanine nucleotide exchange factor 3 (Homo sapiens) (UniProt O95398). Kind of assay: Confirmatory qHTS for antagonist of cAMP-regulated guanine nucleotide exchange factor 3 (EPAC1) (AID 1645880). Further: nearly all actives have a fitted effect of over 55% in size. Further: potency means the concentration at half of the fitted maximal effect. The procedure, abridged:
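Released BODIPY-GDP fluoresces less than Rap1-bound BODIPY-GDP; the signal is followed at 480/540 nm at 5-min intervals over 30 min, after 5 min at room temperature. Reactions contain 100 nM EPAC1, 250 nM RAP1B-BODIPY-GDP and 50 uM GDP; results are normalized to ATA and DMSO.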
A general note: In qHTS, concentration-response curves come from the screen itself.

Assay [2] shares this target. Briefly: Confirmatory qHTS for agonist of cAMP-regulated guanine nucleotide exchange factor 3 (EPAC1) (AID 1645881). Further: nearly all actives have a fitted effect of over 75% in size. Further: potency means the concentration at half of the fitted maximal effect.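 On activation: EPAC1 catalysed release of BODIPY-GDP from Rap1B seen as fluorescence loss; 100% = effect of cAMP agonist control.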
Assay [3] deals with Rap guanine nucleotide exchange factor 4 (Homo sapiens) (UniProt Q8WZA2). Briefly: Confirmatory qHTS for agonist of cAMP-regulated guanine nucleotide exchange factor 4 (EPAC2) (AID 1645884).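 Further: nucleotide exchange releases bodipy-GDP from Rap1 and this lowers its fluorescence; nearly all actives have a fitted effect of over 65% in size.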 Further: potency means the concentration at half of the fitted maximal effect. On activation: on the % scale 0 is the no-effect control and ±100 the full control effect.
Chain of Rap guanine nucleotide exchange factor 4 (Homo sapiens) (Q8WZA2 whole entry, looked up): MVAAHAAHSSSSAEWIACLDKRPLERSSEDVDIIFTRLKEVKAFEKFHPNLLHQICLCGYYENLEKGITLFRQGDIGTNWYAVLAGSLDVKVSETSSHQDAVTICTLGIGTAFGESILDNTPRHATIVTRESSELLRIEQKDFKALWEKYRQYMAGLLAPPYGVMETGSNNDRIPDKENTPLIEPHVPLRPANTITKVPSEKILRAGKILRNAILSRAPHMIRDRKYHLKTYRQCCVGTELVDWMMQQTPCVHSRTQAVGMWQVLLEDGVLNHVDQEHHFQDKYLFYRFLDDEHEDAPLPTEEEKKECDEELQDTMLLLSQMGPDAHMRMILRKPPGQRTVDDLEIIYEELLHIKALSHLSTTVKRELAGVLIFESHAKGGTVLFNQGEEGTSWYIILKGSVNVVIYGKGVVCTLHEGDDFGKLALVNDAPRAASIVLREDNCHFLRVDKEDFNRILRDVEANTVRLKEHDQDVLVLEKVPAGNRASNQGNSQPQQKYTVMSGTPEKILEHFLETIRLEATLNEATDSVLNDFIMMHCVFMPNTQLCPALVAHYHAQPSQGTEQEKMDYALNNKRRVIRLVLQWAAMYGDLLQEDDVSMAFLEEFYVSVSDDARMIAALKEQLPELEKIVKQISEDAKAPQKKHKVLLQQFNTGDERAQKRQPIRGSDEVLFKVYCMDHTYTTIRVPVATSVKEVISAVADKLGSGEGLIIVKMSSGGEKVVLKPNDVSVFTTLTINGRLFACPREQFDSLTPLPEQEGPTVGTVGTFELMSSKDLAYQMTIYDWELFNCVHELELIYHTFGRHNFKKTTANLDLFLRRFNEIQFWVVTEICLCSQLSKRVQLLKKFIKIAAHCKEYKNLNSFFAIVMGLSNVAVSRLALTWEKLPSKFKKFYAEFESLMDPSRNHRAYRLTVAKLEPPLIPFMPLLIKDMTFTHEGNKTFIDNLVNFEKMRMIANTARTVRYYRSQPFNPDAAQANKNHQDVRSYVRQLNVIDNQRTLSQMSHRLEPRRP
Assay [4] shares this target. Kind of assay: Confirmatory qHTS for antagonist of cAMP-regulated guanine nucleotide exchange factor 4 (EPAC2) (AID 1645885). Further: nearly all actives have a fitted effect of over 25% in size. Further: potency means the concentration at half of the fitted maximal effect. On activity change, negative = inhibition: on the % scale 0 is the no-effect control and ±100 the full control effect.
In assay [5] the target is Rap guanine nucleotide exchange factor 3 (Homo sapiens) (UniProt O95398). Briefly: Counterscreen qHTS for antagonist of cAMP-regulated guanine nucleotide exchange factor 3 (EPAC1) (AID 1645888). Further: % of control where 0% means no effect. The method in brief: (§1)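 Rap1B–BODIPY-GDP (250 nM) with 50 uM GDP; compounds pin-transferred to 9.74 nM–152 uM final (activator) or from 7.32 nM upwards (inhibitor). Fluorescence Ex/Em 480/540 nm read at 5 and 30 min, then after adding cAMP or buffer, at room temperature.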
Chain of Rap guanine nucleotide exchange factor 3 (Homo sapiens) (O95398 whole entry, looked up): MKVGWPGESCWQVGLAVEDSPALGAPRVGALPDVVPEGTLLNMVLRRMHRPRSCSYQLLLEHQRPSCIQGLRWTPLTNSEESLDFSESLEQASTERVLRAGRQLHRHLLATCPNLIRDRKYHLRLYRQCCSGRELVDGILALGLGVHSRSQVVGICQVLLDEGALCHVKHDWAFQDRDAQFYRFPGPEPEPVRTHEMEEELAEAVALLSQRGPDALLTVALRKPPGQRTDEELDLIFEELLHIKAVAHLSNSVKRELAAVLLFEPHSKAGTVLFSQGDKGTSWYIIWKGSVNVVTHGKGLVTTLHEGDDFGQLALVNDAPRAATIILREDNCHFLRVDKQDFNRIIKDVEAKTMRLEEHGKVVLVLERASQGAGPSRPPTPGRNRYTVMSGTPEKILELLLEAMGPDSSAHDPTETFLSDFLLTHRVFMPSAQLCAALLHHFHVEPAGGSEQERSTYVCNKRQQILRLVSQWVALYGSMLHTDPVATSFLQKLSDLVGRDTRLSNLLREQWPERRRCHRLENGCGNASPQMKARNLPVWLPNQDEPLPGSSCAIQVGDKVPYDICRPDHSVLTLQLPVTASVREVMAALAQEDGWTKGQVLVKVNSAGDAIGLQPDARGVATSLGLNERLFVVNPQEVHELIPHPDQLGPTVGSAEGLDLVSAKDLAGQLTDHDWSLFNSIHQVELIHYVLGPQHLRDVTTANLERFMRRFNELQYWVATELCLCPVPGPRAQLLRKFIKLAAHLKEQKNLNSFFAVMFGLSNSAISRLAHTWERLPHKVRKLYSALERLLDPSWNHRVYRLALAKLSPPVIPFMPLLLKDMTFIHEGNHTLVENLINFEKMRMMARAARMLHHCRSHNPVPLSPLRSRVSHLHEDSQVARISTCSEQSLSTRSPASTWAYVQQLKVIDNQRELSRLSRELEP
(The purpose of a counterscreen is to sort out artefacts and off-target activity.)

For assay [6] the target is unchanged. Kind of assay: Counterscreen qHTS for agonist of cAMP-regulated guanine nucleotide exchange factor 3 (EPAC1) (AID 1645889). Further: nearly all actives have a fitted effect of over 40% in size. Further: potency means the concentration at half of the fitted maximal effect. On activation: % of control where 0% means no effect. The procedure, abridged:
as §1

For assay [7], the target named is Vitamin D3 receptor (Homo sapiens) (UniProt P11473). Briefly: qHTS for Inhibitors of the vitamin D receptor (VDR): Hit Validation using a Beta-Lactamase Assay (AID 602202). Further: on the % scale 0 is the no-effect control and ±100 the full control effect. The method in brief: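 Stably transfected HEK293 cells expressing VDR-GAL4 DNA-binding domain fusion with UAS-driven beta-lactamase reporter, activated by agonist LG190178; compounds incubated 18 h, then FRET beta-lactam substrate 2 h; cleaved substrate read at 447 nm emission.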
Chain of Vitamin D3 receptor (Homo sapiens) (P11473 whole entry, looked up, the tested form may be a part): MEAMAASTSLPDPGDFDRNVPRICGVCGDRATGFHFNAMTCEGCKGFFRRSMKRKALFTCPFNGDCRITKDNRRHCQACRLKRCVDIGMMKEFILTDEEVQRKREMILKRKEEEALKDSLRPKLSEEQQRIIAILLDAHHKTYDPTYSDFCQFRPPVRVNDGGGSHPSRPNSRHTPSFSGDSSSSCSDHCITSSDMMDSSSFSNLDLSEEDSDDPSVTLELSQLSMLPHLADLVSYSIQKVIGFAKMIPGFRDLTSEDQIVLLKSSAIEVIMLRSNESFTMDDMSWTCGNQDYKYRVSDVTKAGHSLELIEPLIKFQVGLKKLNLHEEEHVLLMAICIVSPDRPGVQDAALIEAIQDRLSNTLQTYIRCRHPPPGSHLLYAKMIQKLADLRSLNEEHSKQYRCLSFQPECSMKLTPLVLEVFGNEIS

Assay [8] can be described thus: qHTS for Inhibitors of the vitamin D receptor (VDR): Hit Validation using a Cytotoxicity Assay (AID 602204).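 Further: plate controls were DMSO for no effect and high-concentration cycloheximide for full effect; nearly all actives have a fitted effect of over 75% in size.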 The procedure, abridged: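 First, 20,000 cells are dispensed per well. Next comes a 4 h incubation, then compound addition and an 18 h incubation. Finally, ATP-based luminescent reagent is added and plates are read after 30 min.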
Assay [9] concerns the target Phosphoglycerate kinase, glycosomal (Trypanosoma brucei brucei) (UniProt P07378). Kind of assay: qHTS for inhibitors of Phosphogylcerate Kinase: Hit Validation Screen (AID 686980). Further: potency means the concentration at half of the fitted maximal effect; nearly all actives have a fitted effect of over 65% in size. As to conditions: TbPGK coupled GAPDH assay, Kinase-Glo luminescence. The procedure, abridged:
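Recombinant glycosomal PGK reaction used 1,3-bisphosphoglycerate generated in-well by GAPDH (100nM final) in 100mM TEA pH 7.6, 5mM MgCl2, 0.01% Tween-20. After 60 minutes at room temperature, ATP was read by Kinase-Glo Plus luminescence end-point.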

For assay [10], the target named is DNA polymerase iota (Homo sapiens) (UniProt Q9UNA4). Kind of assay: qHTS for Inhibitors of Polymerase Iota: Confirmatory Assay for Cherry-picked Compounds (AID 720496). Further: potency means the concentration at half of the fitted maximal effect. As to conditions: Pol iota primer extension, TAMRA/BHQ fluorescence. The method in brief:
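Kinetic fluorescence, 0 → 10 min, ex 525/em 598 nm. Pol iota 10 nM, 15 min RT preincubation with compound, then 50 nM (final) TAMRA/BHQ-2 primer-template substrate.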

Assay [11] concerns the target Bifunctional 3'-5' exonuclease/ATP-dependent helicase WRN (Homo sapiens) (UniProt Q14191). Briefly: qHTS for Inhibitors of WRN Helicase: Confirmatory Assay for Cherry-picked Compounds. (AID 720497). Further: potency means the concentration at half of the fitted maximal effect; nearly all actives have a fitted effect of over 65% in size. As to conditions: WRN helicase DNA unwinding, fluorescence kinetic. The procedure, abridged:
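Compound and 20 nM WRN incubated 15 min, RT. Forked duplex (100 nM) plus ATP (2 mM) added. Fluorescence monitored kinetically and normalized to controls.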

Assay [12] concerns the target Flap endonuclease 1 (Homo sapiens) (UniProt P39748). Kind of assay: qHTS Assay for the Inhibitors of FEN1: Confirmatory Assay for Cherry-picked Compounds (AID 720498). Further: potency means the concentration at half of the fitted maximal effect; nearly all actives have a fitted effect of over 60% in size. As to conditions: FEN1 flap cleavage, TAMRA/BHQ2 fluorogenic DNA substrate. The method in brief:
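Human FEN1 (10 nM reagent) was preincubated with compounds for 15 min at room temperature, then 50 nM final double-flap DNA substrate (5'-TAMRA flap, BHQ-2 quencher strand) was added. Fluorescence (ex 525/em 598 nm) was read at 0 and 15 min.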

A short description of assay [13]: qHTS for Inhibitors of WRN Helicase: Thiazole Orange DNA Binding Counterscreen (AID 720499).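 Further: drop in dye fluorescence marks compound binding to DNA; potency means the concentration at half of the fitted maximal effect; nearly all actives have a fitted effect of over 60% in size.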 As to conditions: thiazole orange DNA binding displacement, fluorescence. The procedure, abridged: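 To exclude WRN hits acting through DNA binding, fluorescence of 100 nM thiazole orange bound to 50 nM unlabeled DNA is read (ex 480, em 530 nm) 15 min after compound addition at room temperature.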

The target in assay [14] is DNA polymerase kappa (Homo sapiens) (UniProt Q9UBT6). Briefly: qHTS for Inhibitors of Polymerase Kappa: Confirmatory Assay for Cherry-picked Compounds (AID 720501). Further: potency means the concentration at half of the fitted maximal effect. As to conditions: purified Pol-kappa, fluorescent strand-displacement substrate. The method in brief:
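10 nM human Pol-kappa was preincubated with compound 15 min at room temperature, then 50 nM (final) primer/template substrate with TAMRA-labeled reporter strand and BHQ-2-labeled template added. Fluorescence (Ex 525, Em 598 nm) read at 0 and 10 min.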

Assay [15] addresses DNA polymerase eta (Homo sapiens) (UniProt Q9Y253). Briefly: qHTS for Inhibitors of Polymerase Eta: Confirmatory Assay for Cherry-picked Compounds (AID 720502). Further: potency means the concentration at half of the fitted maximal effect. As to conditions: Pol eta primer extension, TAMRA/BHQ fluorescence, 10 min. The procedure, abridged:
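10 nM Pol eta + cpd, 15 min RT; start w/ 50 nM final primer/TAMRA-reporter/BHQ-2-template substrate; kinetic read 0 and 10 min, ex 525/em 598 nm. Buffer-only wells = negative control.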

The target of assay [16] is RecQ-like DNA helicase BLM (Homo sapiens) (UniProt P54132). Kind of assay: qHTS for Inhibitors of WRN Helicase: BLM Helicase Counterscreen for WRN Inhibitors (AID 720503). Further: potency means the concentration at half of the fitted maximal effect; nearly all actives have a fitted effect of over 60% in size. As to conditions: Recombinant BLM helicase DNA unwinding, red fluorescence. The procedure, abridged: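 BLM (1 nM) was preincubated with compounds for 15 min at room temperature in Tris-HCl pH 8.0, 50 mM NaCl, 2 mM MgCl2 buffer. Unwinding started with 100 nM DNA and 2 mM ATP (final); red fluorescence was read twice, 15 min apart.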

Assay [17] deals with Tumor susceptibility gene 101 protein (Homo sapiens) (UniProt Q99816). Briefly: qHTS Assay for Iinhibitors of HIV-1 Budding by Blocking the Interaction of PTAP/TSG101: Hit Validation (AID 651600). Further: nearly all actives have a fitted effect of over 70% in size. Further: potency means the concentration at half of the fitted maximal effect. On activity change, negative = inhibition: on the % scale 0 is the no-effect control and ±100 the full control effect. The method in brief:
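Measuring PTAP–Tsg101 interaction by FP: protein at 10 uM and fluorescent peptide at 50 nM (final), buffer 10 mM HEPES pH 7.5 with 0.15 M NaCl, 3 mM EDTA, 0.1 mM TCEP, 0.01% Tween 20; 20 min incubation, r.t.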

Structures are written as SMILES. Results filed as inconclusive are left out. A number with no mark means an inactive call. This is one part of the list. Calls of active or inactive are those of the source. The call rests on the fitted dose curve; in most records, active means well fitted curve in the direction sought with a large enough effect; inconclusive means small, poorly fitted or top-dose-only effect, or another doubt; inactive means no such curve, though single readings can be large; an effect the other way counts as inactive or inconclusive.

Chain of Tumor susceptibility gene 101 protein (Homo sapiens) (Q99816 whole entry, looked up): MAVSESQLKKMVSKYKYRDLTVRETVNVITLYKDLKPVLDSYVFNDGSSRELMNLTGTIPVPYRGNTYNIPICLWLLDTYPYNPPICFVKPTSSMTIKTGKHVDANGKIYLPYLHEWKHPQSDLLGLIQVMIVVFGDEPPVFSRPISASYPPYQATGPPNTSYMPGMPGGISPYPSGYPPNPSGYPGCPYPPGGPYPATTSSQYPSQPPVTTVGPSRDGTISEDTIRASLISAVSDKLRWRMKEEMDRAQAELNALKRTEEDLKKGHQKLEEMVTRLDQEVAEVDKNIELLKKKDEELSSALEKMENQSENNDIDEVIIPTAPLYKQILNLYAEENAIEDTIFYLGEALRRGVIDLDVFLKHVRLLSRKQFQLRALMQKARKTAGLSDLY
Chain of DNA polymerase eta (Homo sapiens) (Q9Y253 whole entry, looked up): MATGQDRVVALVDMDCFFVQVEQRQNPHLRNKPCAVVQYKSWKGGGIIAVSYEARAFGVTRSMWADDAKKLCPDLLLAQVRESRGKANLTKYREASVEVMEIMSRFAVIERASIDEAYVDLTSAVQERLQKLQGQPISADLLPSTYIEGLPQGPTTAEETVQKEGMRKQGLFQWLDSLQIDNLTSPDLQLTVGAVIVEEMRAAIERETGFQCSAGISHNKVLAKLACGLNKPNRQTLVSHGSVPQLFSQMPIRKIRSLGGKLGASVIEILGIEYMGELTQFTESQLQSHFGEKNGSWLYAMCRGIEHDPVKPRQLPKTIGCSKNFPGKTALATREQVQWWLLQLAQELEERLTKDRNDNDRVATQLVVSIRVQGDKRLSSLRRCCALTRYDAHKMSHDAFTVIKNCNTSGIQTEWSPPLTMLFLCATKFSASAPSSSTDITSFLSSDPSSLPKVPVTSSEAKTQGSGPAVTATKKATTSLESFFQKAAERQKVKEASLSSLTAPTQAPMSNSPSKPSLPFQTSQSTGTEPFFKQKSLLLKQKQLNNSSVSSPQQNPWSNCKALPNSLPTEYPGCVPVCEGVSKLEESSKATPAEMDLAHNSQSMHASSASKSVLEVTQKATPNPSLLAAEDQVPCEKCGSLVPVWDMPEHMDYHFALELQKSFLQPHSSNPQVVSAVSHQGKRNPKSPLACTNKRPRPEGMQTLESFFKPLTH
Chain of DNA polymerase kappa (Homo sapiens) (Q9UBT6 whole entry, looked up): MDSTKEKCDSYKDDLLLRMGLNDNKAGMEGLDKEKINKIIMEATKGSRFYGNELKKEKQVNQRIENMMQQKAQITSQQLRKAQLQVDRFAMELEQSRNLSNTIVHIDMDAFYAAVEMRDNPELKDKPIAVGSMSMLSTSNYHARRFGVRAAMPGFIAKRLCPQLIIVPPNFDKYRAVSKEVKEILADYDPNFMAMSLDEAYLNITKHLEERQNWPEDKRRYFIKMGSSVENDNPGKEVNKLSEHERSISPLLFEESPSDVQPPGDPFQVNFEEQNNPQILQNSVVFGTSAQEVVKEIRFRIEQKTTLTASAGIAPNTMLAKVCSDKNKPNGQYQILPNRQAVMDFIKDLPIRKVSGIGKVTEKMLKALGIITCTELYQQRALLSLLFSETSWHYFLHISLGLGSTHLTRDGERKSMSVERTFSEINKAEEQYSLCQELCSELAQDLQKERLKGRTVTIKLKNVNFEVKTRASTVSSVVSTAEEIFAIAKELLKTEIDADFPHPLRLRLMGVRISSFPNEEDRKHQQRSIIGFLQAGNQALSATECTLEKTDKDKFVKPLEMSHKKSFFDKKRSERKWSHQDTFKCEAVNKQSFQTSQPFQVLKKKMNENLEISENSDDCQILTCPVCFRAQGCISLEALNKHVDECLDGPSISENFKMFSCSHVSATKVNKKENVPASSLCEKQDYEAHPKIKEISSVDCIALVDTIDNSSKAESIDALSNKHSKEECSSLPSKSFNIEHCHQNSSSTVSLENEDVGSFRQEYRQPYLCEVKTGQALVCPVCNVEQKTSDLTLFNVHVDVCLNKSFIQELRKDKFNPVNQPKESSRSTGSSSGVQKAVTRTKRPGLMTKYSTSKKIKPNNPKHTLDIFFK
Chain of Phosphoglycerate kinase, glycosomal (Trypanosoma brucei brucei) (P07378 whole entry, looked up): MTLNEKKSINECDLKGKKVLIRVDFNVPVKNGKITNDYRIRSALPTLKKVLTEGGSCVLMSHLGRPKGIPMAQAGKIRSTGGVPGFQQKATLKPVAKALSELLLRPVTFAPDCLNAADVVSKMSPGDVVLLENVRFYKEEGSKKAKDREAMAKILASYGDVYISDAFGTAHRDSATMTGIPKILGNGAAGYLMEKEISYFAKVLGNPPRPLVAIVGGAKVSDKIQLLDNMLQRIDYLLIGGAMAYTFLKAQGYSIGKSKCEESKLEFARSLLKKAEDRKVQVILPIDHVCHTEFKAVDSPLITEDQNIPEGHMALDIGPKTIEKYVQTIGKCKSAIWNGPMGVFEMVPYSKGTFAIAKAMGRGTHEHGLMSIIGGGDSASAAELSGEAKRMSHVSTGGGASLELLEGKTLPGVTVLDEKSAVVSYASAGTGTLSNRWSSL

On to `COC(=O)C1=C(c2ccc3ccccc3c2)C[C@@H]2CC[C@H]1N2C(=O)NC1CC1`, for which the Potency result in [1], in [2], in [3], in assay [4] and in assay [6] was “inactive” in each case. The compound was classed as inactive in assay [5].

As to `O=C1Nc2ccccc2/C1=C/c1nc2ccccc2c(=O)n1-c1ccc(O)cc1`, the Potency in assay [1] is 35.5 µM (active). For the same compound, the Potency result in [2] is “inactive”. Moreover, the activation is 2.57% [at 17.1 µM, percent relative to cAMP agonist control] in assay [3] and 1.32% [at 30.8 µM] in assay [6]. Further, the activity change, negative = inhibition in assay [4] was 0.205% [at 12.7 µM]; in assay [5] it was -7.19% [at 30.8 µM].

Take `COc1ccc(N2C(=O)/C(=C/c3ccco3)C(=O)NC2=S)cc1`: the result in assay [7] and in assay [8] was inactive. Also, the Potency in assay [9] is 0.517 µM (active); in assay [10], 1.06 µM (active); in assay [11], 1.52 µM (active); in assay [12], 21.3 µM (active); in [13] it was 3.41 µM (active); in [14] it was 0.67 µM (active). In addition, the Potency in assay [15] was 2.39 µM (active); in assay [16] it was 0.215 µM (active); in assay [1], 6.31 µM (active). The Potency entry in assay [2] was “inactive”. Moreover, the activation in assay [3] was 10.2% [at 17.1 µM, percent relative to cAMP agonist control]. In addition, the activity change, negative = inhibition is 33.5% [at 12.7 µM] in assay [4] and -2.79% [at 30.8 µM] in assay [5].

Consider `COc1ccc(OC)c(N2C(=O)NC(=O)/C(=C/c3ccc([N+](=O)[O-])s3)C2=O)c1`, for which the Potency in assay [1] was 7.94 µM (active). Further, the Potency result in [2] was “inactive”. Also, the activation in assay [3] is 2.06% [at 17.1 µM, percent relative to cAMP agonist control]; in [6], 21.8% [at 30.8 µM]. In addition, the results for the activity change, negative = inhibition in [4] and in assay [5] were -32.4% [at 12.7 µM] and 10.9% [at 30.8 µM], respectively.

In the case of `Cn1cccc1/C=C1/C(=O)NC(=S)N(Cc2ccc(F)cc2)C1=O`, the Potency in assay [1] was 31.6 µM (active). Also, the Potency result in [2] is “inactive”. In addition, the activation was 0.836% [at 17.1 µM, percent relative to cAMP agonist control] in assay [3] and 10.8% [at 30.8 µM] in assay [6]. Also, the results for the activity change, negative = inhibition in assay [4] and in assay [5] were -22.8% [at 12.7 µM] and -2.5% [at 30.8 µM], respectively.

`CCN(CC)C(=O)Cn1cc(C=C2C(=O)N(C)C(=O)N(C)C2=O)c2ccccc21`: the Potency entry in [17] and in [2] was “inactive” in each case. In assay [1], the Potency was 79.4 µM (active). In addition, in assay [3], the activation was 4.19% [at 17.1 µM, percent relative to cAMP agonist control]. In addition, the activity change, negative = inhibition in [4] was 3.22% [at 12.7 µM]; in [5] it was -5.5% [at 30.8 µM].

Take `O=C1NC(=O)N(Cc2ccc(F)cc2)C(=O)/C1=C\c1ccc([N+](=O)[O-])s1`: the results for the Potency in assay [1] and in assay [6] were 12 µM (active) and 22.4 µM (active), respectively. Further, the Potency result in [2], in assay [3] and in assay [4] was “inactive” in each case. For the same compound, the result in assay [5] was inactive.

Consider `O=C1NC(=O)N(Cc2ccco2)C(=O)/C1=C\c1ccc(-c2ccc(F)cc2)o1`, for which the values for the Potency in assay [14], in [15] and in assay [1] were 42.3 µM (active), 47.8 µM (active) and 22.4 µM (active), respectively. In addition, in assay [2], the Potency entry was “inactive”. In addition, the activation in [3] is -0.903% [at 17.1 µM, percent relative to cAMP agonist control]; in [6], 11.1% [at 30.8 µM]. Also, the activity change, negative = inhibition was -6.14% [at 12.7 µM] in [4] and -21.9% [at 30.8 µM] in assay [5].

Consider `CC[C@@H]1c2ccccc2[C@@H]2CC[C@H]1N2c1ccccc1`, for which the Potency entry in assay [1] and in [2] was “inactive” throughout. In addition, the activation in assay [3] is 4.18% [at 17.1 µM, percent relative to cAMP agonist control]; in assay [6], -4.47% [at 30.8 µM]. The values for the activity change, negative = inhibition in [4] and in assay [5] were -6.37% [at 12.7 µM] and -4.57% [at 30.8 µM], respectively.

For `O=c1cc(C(F)(F)F)c2cc3c4c(c2o1)CCCN4CCC3`, the Potency is 0.651 µM (active) in assay [17]; 50.1 µM (active) in assay [2]; 39.8 µM (active) in assay [3]; 60.1 µM (active) in assay [4]; 50.1 µM (active) in assay [6]. Moreover, the Potency result in [1] was “inactive”. In addition, the outcome in assay [5] was inactive.

Consider `Cc1cccc(N2C(=O)NC(=O)/C(=C\c3cccn3-c3ccc(Cl)cc3)C2=O)c1`, for which the Potency in assay [1] is 47.8 µM (active). The Potency entry in [2], in [3], in [4] and in assay [6] was “inactive” throughout. For the same compound, the compound was classed as inactive in assay [5].

As for `COc1ccc(N=Cc2c(O)n(Cc3ccccc3)c(=S)[nH]c2=O)c(OC)c1`, the Potency entry in [1], in assay [4] and in [6] was “inactive” each time. The Potency was 79.4 µM (active) in assay [2] and 100 µM (active) in assay [3]. Further, the outcome in assay [5] was inactive.

With `O=C1NC(=O)N(Cc2ccco2)C(=O)/C1=C/C=C/c1ccco1`, the Potency result in assay [1] and in assay [2] was “inactive” in each case. Also, the activation is 0.0468% [at 17.1 µM, percent relative to cAMP agonist control] in assay [3] and -8.64% [at 30.8 µM] in [6]. For the same compound, the activity change, negative = inhibition in assay [4] is 0.223% [at 12.7 µM]; in [5], -7.48% [at 30.8 µM].
